Laboratory results published in the supplement of paper PMC9897528.
A number with no mark means an inactive call.
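Note: conidia screened in RPMI 1640 medium under 5% CO2, growth read by spectrophotometer, medium with 0.5% DMSO serving as the untreated reference.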

These compounds were tested on Scedosporium aurantiacum CBS 136046 (assay: growth inhibition relative to DMSO control (OD600); higher = more antifungal activity, active = 80 or more; extreme values may be limits of the assay). Conditions: 5 µM; 72 h; 37 °C.
In the case of `CC[C@@H](CO)NCCN[C@@H](CC)CO`, the growth inhibition is reported as 11.4%. `CCc1oc2ccccc2c1C(=O)c1ccc(O)cc1` was tested, and the growth inhibition was 35.1%. Compound `NC[C@H]1O[C@H](O[C@H]2[C@H](O)[C@@H](O[C@H]3O[C@H](CO)[C@@H](O)[C@H](N)[C@H]3O)[C@H](N)C[C@@H]2N)[C@H](N)C[C@@H]1O` has a growth inhibition of 15.5%. For `N#C/C(=C1/SC[C@H](c2ccc(Cl)cc2Cl)S1)n1ccnc1`, the growth inhibition was 85.6% (active). With `Nc1nc(-c2ccccc2)nc2c1ncn2[C@@H]1O[C@H](COS(=O)(=O)NC(=O)c2ccccc2O)[C@@H](O)[C@H]1O` the growth inhibition was 30%. Compound `CC(C)CCN1C(=O)C(C2=NS(=O)(=O)c3cc(NS(C)(=O)=O)ccc3N2)=C(O)[C@@H]2[C@H]3CC[C@H](C3)[C@@H]21` has a growth inhibition of 28.5%. `Nc1nc(O)c(Br)c(-c2cccc(Cl)c2)n1` gave a growth inhibition of 4.65%. Compound `CCOC(=O)Nc1cc(NC(C)CC(C)CN(CC)CC)c2nc(-c3ccccc3)c(-c3ccccc3)nc2n1` (configuration not stated) has a growth inhibition of 36.4%. `Cc1cccc(C)c1C(=O)Nc1nc(-c2ccccn2)cc2ccccc12` gave a growth inhibition of 26.2%. With `O=C(NCc1ccccc1Cl)c1cnc2ccccc2n1` the growth inhibition was 10.6%. Work on `CCC[C@H](NC(=O)[C@@H]1[C@H]2CCC[C@H]2CN1C(=O)[C@@H](NC(=O)[C@@H](NC(=O)c1cnccn1)C1CCCCC1)C(C)(C)C)C(=O)C(=O)NC1CC1` yielded a growth inhibition of 4.34%. `CNC(=O)C1O[C@@H](n2cnc3c(NCc4cccc(I)c4)nc(Cl)nc32)[C@H](O)[C@@H]1O` (some centres not stated) gave a growth inhibition of 3.52%.
